Experimental findings from PubChem BioAssay (Tox21) are described below.

Records with an inconclusive call do not appear. A number with no mark means an inactive call. Activity calls are given as the source filed them. The call rests on the fitted dose curve; in most records, active means well fitted curve in the direction sought with a large enough effect in the repeat runs; inconclusive means weak or mixed curves; inactive means no such curve, though single readings can be large; an effect the other way counts as inactive or inconclusive.

Assay [1] is described as follows: qHTS RealTime-Glo MT Cell Viability Assay in HepG2 cells - 40 hour (AID 1224870). Further: nearly all actives have a fitted effect of over 50% in size. The method in brief: (§1)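 HepG2 cells (600/well) mixed with RealTime-Glo MT reagent, settled 5 h at 37 C/5% CO2 before compound addition. Nonlytic NanoLuc luminescence from viable-cell prosubstrate reduction read repeatedly during 40 h treatment at 37 C.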
Assay [2] in a line: A CellTox Green Cytotoxicity Assay to monitor cytotoxicity in HEK293 cells - 40 hour (AID 1224871). Further: nearly all actives have a fitted effect of over 45% in size. The method in brief:
(§2)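 Tox21 screen in HEK293: membrane-impermeant cyanine dye fluoresces on binding dead-cell DNA; compound pinned 5 h post-seeding, plates held at 37 C, signal read repeatedly through 40 h.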

Assay [3] is described as follows: qHTS RealTime-Glo MT Cell Viability Assay in HEK293 cells - 16 hour (AID 1224872). Further: nearly all actives have a fitted effect of over 50% in size. Further: potency means the concentration at half of the fitted maximal effect. On activity change, negative = cytotoxicity: top concentration of the series differs between compounds. The method in brief:
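Luminescence generated by NanoLuc from substrate produced by living HEK293 cells served as the viability signal. Each value reflects the reading at its stated time point during continuous 40 h compound exposure at 37 C.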

The nature of assay [4]: qHTS RealTime-Glo MT Cell Viability Assay in HepG2 cells - 8 hour (AID 1224873). Further: nearly all actives have a fitted effect of over 55% in size. An outline of the steps:
as §1

The nature of assay [5]: qHTS RealTime-Glo MT Cell Viability Assay in HEK293 cells - 40 hour (AID 1224874). Further: nearly all actives have a fitted effect of over 50% in size. Further: potency means the concentration at half of the fitted maximal effect. The settings on record: RealTime-Glo luminescence; max response: hits give low values. An outline of the steps:
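HEK293 + NanoLuc + prosubstrate, 600 cells/well; 5 h, 37 C/5% CO2; compound 23 nL in DMSO by pintool; 37 C; luminescence read at 0, 8, 16, 24, 32 and 40 h time points.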

Assay [6] can be described thus: A CellTox Green Cytotoxicity Assay to monitor cytotoxicity in HEK293 cells - 24 hour (AID 1224875). Further: series mostly up to about 77 µM; nearly all actives have a fitted effect of over 45% in size. The method in brief: as §2
Assay [7] is described as follows: A CellTox Green Cytotoxicity Assay to monitor cytotoxicity in HepG2 cells - 16 hour (AID 1224876). Further: nearly all actives have a fitted effect of over 45% in size. The method in brief: (§3)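 Measurements at 0, 8, 16, 24, 32 and 40 h of treatment captured CellTox Green fluorescence in HepG2 cells that had been co-plated with reagent and preincubated 5 h at 37 C/5% CO2.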
Assay [8] can be described thus: qHTS RealTime-Glo MT Cell Viability Assay in HepG2 cells - 32 hour (AID 1224877). Further: nearly all actives have a fitted effect of over 55% in size. The method in brief: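 Tox21 10K library screened in qHTS format on HepG2 cells carrying RealTime-Glo reagents. Compounds were added after a 5 h preincubation, and the luminescent signal from continuous culture was measured repeatedly during 40 h treatment.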
Assay [9] in a line: A CellTox Green Cytotoxicity Assay to monitor cytotoxicity in HepG2 cells - 24 hour (AID 1224878). Further: nearly all actives have a fitted effect of over 45% in size. The method in brief:
as §3

Assay [10] in a line: A CellTox Green Cytotoxicity Assay to monitor cytotoxicity in HepG2 cells - 40 hour (AID 1224879). Further: nearly all actives have a fitted effect of over 40% in size. The method in brief: as §3
On the % scale 0 is the no-effect control and ±100 the full control effect.

For `Cn1ccc2cc3c(cc21)CCN3C(=O)Nc1cccnc1`, the activity change, negative = cytotoxic is -0.975% [at 15.8 µM] in assay [1] and -1.69% [at 15.8 µM] in assay [8]. For the same compound, the cytotoxicity increase was -10.7% [at 15.8 µM] in [2], -8.93% [at 15.8 µM] in assay [7] and -12.1% [at 15.8 µM] in [10]. Moreover, in [3], the activity change, negative = cytotoxicity was -8.97% [at 15.8 µM]. For the same compound, in assay [4], the viability change, negative = cytotoxic is -3.74% [at 15.8 µM]. In [5], the max response is -5.83%. Besides, in [6], the activity change is -2.97% [at 15.8 µM, hits give high values]. Moreover, the cytotoxicity in assay [9] was -8.65% [at 15.8 µM].
Take `N#CCN(CC#N)CCN(CC#N)CC#N`: the Potency result in [1], in assay [2], in assay [3], in assay [6], in [7] and in assay [8] was “inactive” throughout. The Potency entry in assay [9] and in assay [10] was “inactive” each time. The result in assay [4] was inactive. The max response in [5] was 4.6%.
Regarding `COc1ccc2cc(C=O)ccc2c1`, the Potency result in [1], in assay [2], in assay [3], in [6], in assay [7] and in assay [8] was “inactive” throughout. Besides, the Potency entry in assay [9] and in [10] was “inactive” throughout. Also, the outcome in [4] was inactive. The max response in [5] was 2.85%.
As to `C=CC(=O)OCCCCCC`, the Potency result in [1], in [2], in [3], in [6], in assay [7] and in assay [8] was “inactive” each time. Besides, the Potency entry in assay [9] and in assay [10] was “inactive” each time. Moreover, in assay [4], the outcome was inactive. Besides, the max response in assay [5] is -6.6%.
On to `CC(C)(C)CC(C)(C)N`, for which the Potency entry in [1], in [2], in assay [3], in assay [6], in [7] and in [8] was “inactive” throughout. Moreover, the Potency result in [9] and in assay [10] was “inactive” each time. Also, in assay [4], the call was inactive. For the same compound, the max response in assay [5] was 11.1%.
`COc1ccc(NC(C)=O)cc1`: the Potency result in assay [1], in assay [2], in assay [3], in [6], in assay [7] and in assay [8] was “inactive” throughout. Besides, the Potency result in assay [9] and in [10] was “inactive” each time. For the same compound, the call in [4] was inactive. Also, in assay [5], the max response is -7.34%.
Regarding `CSc1nc(NC2CC2)nc(NC(C)(C)C)n1`, the Potency result in assay [1], in [2], in assay [6], in [7], in assay [8] and in [9] was “inactive” each time. Besides, the Potency entry in [10] was “inactive”. For the same compound, the Potency in assay [3] and in assay [5] was 24.5 µM (active) each time. For the same compound, the result in [4] was inactive.
For the compound `CCN1CCCC(OC(=O)C(c2ccccc2)c2ccccc2)C1` (stereo unspecified), the Potency result in assay [1], in [2], in assay [3], in assay [6], in [7] and in assay [8] was “inactive” throughout. Moreover, the Potency result in [9] and in assay [10] was “inactive” throughout. Also, the result in assay [4] was inactive. Also, in [5], the max response is 14.8%.
Turning to `CCC(=O)Nc1cccc(N)c1`, the Potency entry in [1], in assay [2], in [3], in [6], in assay [7] and in assay [8] was “inactive” each time. In addition, the Potency entry in assay [9] and in assay [10] was “inactive” in each case. In addition, the result in assay [4] was inactive. Further, the max response in [5] was 0.318%.
As to `CC1(C)OC(=O)Nc2ccc(Br)cc21`, the Potency entry in [1], in assay [2], in assay [3], in assay [6], in assay [7] and in assay [8] was “inactive” in each case. Further, the Potency result in [9] and in [10] was “inactive” each time. For the same compound, the call in assay [4] was inactive. Besides, the max response in [5] is 0.0036%.
As for `CCCCCCCCCCC1CO1` (stereo unspecified), the Potency entry in [1], in [2], in assay [3], in assay [6], in [7] and in [8] was “inactive” throughout. Besides, the Potency result in assay [9] and in [10] was “inactive” each time. Further, in [4], the outcome was inactive. In addition, in assay [5], the max response is 6.25%.
As to `C1C2OC2C2C1C1CC2C2OC12` (stereo unspecified), the Potency entry in assay [1], in assay [2], in assay [3], in assay [6], in assay [7] and in assay [8] was “inactive” each time. The Potency entry in [9] and in assay [10] was “inactive” throughout. In assay [4], the result was inactive. The max response in assay [5] is 2.43%.
`CCCCCCCCN(C)CCCCCCCC`: the Potency entry in assay [1], in [2], in [3], in assay [6], in assay [7] and in assay [8] was “inactive” throughout. Moreover, the compound was classed as inactive in assay [4]. The max response in assay [5] was 4.39%.
In the case of `Nc1nc2c(ncn2CCC(CO)CO)c(=O)[nH]1`, the Potency result in assay [1], in [2], in [3], in assay [6], in [7] and in [8] was “inactive” each time. Also, the Potency entry in assay [9] and in assay [10] was “inactive” throughout. Besides, the call in [4] was inactive. Moreover, in assay [5], the max response was 0.17%.
With `CC(C)c1cccc(O)c1`, the Potency result in [1], in assay [2], in assay [3], in assay [6], in [7] and in assay [8] was “inactive” each time. For the same compound, the compound was classed as inactive in assay [4]. Moreover, the max response in assay [5] was 1.56%.
Consider `CCc1cc(S(=O)(=O)O)c2cc(C(C)C)cccc1-2`, for which the Potency result in assay [1], in [2], in [3], in [6], in assay [7] and in assay [8] was “inactive” in each case. Also, the Potency entry in assay [9] and in assay [10] was “inactive” each time. Also, in assay [4], the compound was called inactive. For the same compound, the max response in assay [5] is 7.39%.
Turning to `CC1=CC(=O)CCC1`, the Potency entry in assay [1], in assay [2], in assay [3], in [6], in [7] and in assay [8] was “inactive” in each case. Further, the Potency result in [9] and in assay [10] was “inactive” each time. The call in [4] was inactive. Also, the max response in [5] is -3.69%.
On to `CCC(=O)c1cccc(Cl)c1`, for which the Potency entry in assay [1], in [2], in [3], in [6], in assay [7] and in assay [8] was “inactive” each time. Further, the Potency entry in assay [9] and in [10] was “inactive” throughout. In addition, the compound was classed as inactive in assay [4]. In assay [5], the max response was 3.96%.
For the compound `CCCCCOC(=O)Nc1nc(=O)n([C@@H]2O[C@H](C)[C@@H](O)[C@H]2O)cc1F`, the Potency result in assay [1], in assay [2], in assay [3], in assay [6], in assay [7] and in assay [8] was “inactive” in each case. The Potency entry in assay [9] and in [10] was “inactive” throughout. Also, the compound was classed as inactive in assay [4]. In addition, in [5], the max response was 7%.
